# Shown is part of a subset that was picked to be rich in the strongest signals.
# Assays:
# Test in all cases: glycan array binding signal (z-score within array); higher = stronger binding
# Details in all cases: glycan notation: IUPAC condensed, linker removed
# [1] = biological target: Fuc(a1-3)[Gal(b1-4)]GlcNAc(b1-2)Man(a1-3)[Fuc(a1-3)[Gal(b1-4)]GlcNAc(b1-2)Man(a1-6)]Man(b1-4)GlcNAc(b1-4)GlcNAc
# In short: (§1)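 The binding signal is a Z-score computed within each array. Data were drawn from 3228 arrays in the Consortium for Functional Glycomics database, restricted to those with a known protein sequence. Scores were averaged over arrays of the same protein sequence at different concentrations or buffers, and over linkers, and negative values can be taken as non-binding.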
# [2] = biological target: Fuc(a1-3)[Gal(b1-4)]GlcNAc(b1-3)Gal(b1-3)[Fuc(a1-4)]GlcNAc
# In short: as §1
# [3] = biological target: Fuc(a1-3)[Gal3S(b1-4)]Glc
# In short: as §1
# [4] = biological target: Fuc(a1-3)[GalNAc(b1-4)]GlcNAc
# In short: as §1
# [5] = biological target: Gal(a1-3)Gal(b1-3)GlcNAc(b1-6)GalNAc
# In short: as §1
# [6] = biological target: Gal(a1-3)Gal(b1-4)GlcNAc
# In short: as §1
# [7] = biological target: Gal(a1-3)Gal(b1-4)GlcNAc(b1-3)GalNAc
# In short: as §1
# [8] = biological target: Gal(a1-3)Gal(b1-4)[Fuc(a1-3)]GlcNAc
# In short: as §1
# [9] = biological target: Gal(b1-3)GlcNAc(b1-3)Gal(b1-3)GlcNAc
# In short: as §1
# [10] = biological target: Gal(b1-3)GlcNAc(b1-3)Gal(b1-4)GlcNAc
# In short: as §1
# [11] = biological target: Gal(b1-3)GlcNAc(b1-3)Gal(b1-4)[Fuc(a1-3)]GlcNAc
# In short: as §1
# [12] = biological target: Gal(b1-4)Glc6S
# In short: as §1
# [13] = biological target: Gal(b1-4)GlcNAc(a1-6)Gal(b1-4)GlcNAc
# In short: as §1
# [14] = biological target: Gal(b1-4)GlcNAc(b1-2)Man(a1-3)Man(b1-4)GlcNAc(b1-4)GlcNAc
# In short: as §1
# [15] = biological target: Gal(b1-4)GlcNAc(b1-2)Man(a1-3)[GlcNAc(b1-4)][Gal(b1-4)GlcNAc(b1-2)Man(a1-6)]Man(b1-4)GlcNAc(b1-4)GlcNAc
# In short: as §1
# [16] = biological target: Gal(b1-4)GlcNAc(b1-2)Man(a1-6)[GlcNAc(b1-2)Man(a1-3)]Man(b1-4)GlcNAc(b1-4)GlcNAc
# In short: as §1
# [17] = biological target: Gal(b1-4)GlcNAc(b1-3)Gal(b1-4)GlcNAc(b1-3)Gal(b1-4)GlcNAc(b1-2)Man(a1-3)[Gal(b1-4)GlcNAc(b1-3)Gal(b1-4)GlcNAc(b1-3)Gal(b1-4)GlcNAc(b1-2)Man(a1-6)]Man(b1-4)GlcNAc(b1-4)GlcNAc
# In short: as §1
# [18] = biological target: Gal(b1-4)GlcNAc(b1-3)Gal(b1-4)GlcNAc(b1-3)Gal(b1-4)GlcNAc(b1-2)Man(a1-3)[Gal(b1-4)GlcNAc(b1-3)Gal(b1-4)GlcNAc(b1-3)Gal(b1-4)GlcNAc(b1-2)Man(a1-6)]Man(b1-4)GlcNAc(b1-4)[Fuc(a1-6)]GlcNAc
# In short: as §1
# [19] = biological target: Gal(b1-4)GlcNAc(b1-3)Gal(b1-4)GlcNAc(b1-3)Gal(b1-4)GlcNAc(b1-2)[Gal(b1-4)GlcNAc(b1-3)Gal(b1-4)GlcNAc(b1-3)Gal(b1-4)GlcNAc(b1-6)]Man(a1-6)[Gal(b1-4)GlcNAc(b1-3)Gal(b1-4)GlcNAc(b1-3)Gal(b1-4)GlcNAc(b1-2)Man(a1-3)]Man(b1-4)GlcNAc(b1-4)[Fuc(a1-6)]GlcNAc
# In short: as §1
# [20] = biological target: Gal(b1-4)GlcNAc(b1-3)Gal(b1-4)GlcNAc(b1-3)Gal(b1-4)GlcNAc(b1-3)Gal(b1-4)GlcNAc(b1-2)Man(a1-3)[Gal(b1-4)GlcNAc(b1-3)Gal(b1-4)GlcNAc(b1-3)Gal(b1-4)GlcNAc(b1-3)Gal(b1-4)GlcNAc(b1-2)Man(a1-6)]Man(b1-4)GlcNAc(b1-4)[Fuc(a1-6)]GlcNAc
# In short: as §1
# [21] = biological target: Gal(b1-4)GlcNAc(b1-3)Gal(b1-4)GlcNAc(b1-3)Gal(b1-4)GlcNAc(b1-3)Gal(b1-4)GlcNAc(b1-3)Gal(b1-4)GlcNAc(b1-2)Man(a1-3)[Gal(b1-4)GlcNAc(b1-3)Gal(b1-4)GlcNAc(b1-3)Gal(b1-4)GlcNAc(b1-3)Gal(b1-4)GlcNAc(b1-3)Gal(b1-4)GlcNAc(b1-2)Man(a1-6)]Man(b1-4)GlcNAc(b1-4)GlcNAc
# In short: as §1
# [22] = biological target: Gal(b1-4)GlcNAc(b1-3)Gal(b1-4)GlcNAc(b1-3)Gal(b1-4)GlcNAc(b1-3)Gal(b1-4)GlcNAc(b1-3)Gal(b1-4)GlcNAc(b1-2)[Gal(b1-4)GlcNAc(b1-3)Gal(b1-4)GlcNAc(b1-3)Gal(b1-4)GlcNAc(b1-3)Gal(b1-4)GlcNAc(b1-3)Gal(b1-4)GlcNAc(b1-6)]Man(a1-6)[Gal(b1-4)GlcNAc(b1-3)Gal(b1-4)GlcNAc(b1-3)Gal(b1-4)GlcNAc(b1-3)Gal(b1-4)GlcNAc(b1-3)Gal(b1-4)GlcNAc(b1-2)Man(a1-3)]Man(b1-4)GlcNAc(b1-4)[Fuc(a1-6)]GlcNAc
# In short: as §1
# [23] = biological target: Gal(b1-4)GlcNAc(b1-3)[Gal(b1-4)GlcNAc(b1-6)]Gal(b1-4)GlcNAc
# In short: as §1
# [24] = biological target: Gal(b1-4)GlcNAc(b1-3)[GlcNAc(b1-6)]Gal(b1-4)GlcNAc
# In short: as §1
# [25] = biological target: Gal6S(b1-3)GlcNAc6S
# In short: as §1
# [26] = biological target: Gal6S(b1-4)Glc
# In short: as §1
# [27] = biological target: GalNAc(b1-4)GlcNAc(b1-3)GalNAc(b1-4)GlcNAc
# In short: as §1
# [28] = biological target: GalNAc(b1-4)GlcNAc6S
# In short: as §1
# [29] = biological target: GlcNAc(a1-4)Gal(b1-4)GlcNAc(b1-3)Gal(b1-4)GlcNAc
# In short: as §1
# [30] = biological target: GlcNAc(b1-2)Man(a1-3)[GlcNAc(b1-4)][GlcNAc(b1-2)Man(a1-6)]Man(b1-4)GlcNAc(b1-4)[Fuc(a1-6)]GlcNAc
# In short: as §1
# [31] = biological target: GlcNAc(b1-3)Gal(b1-4)Glc
# In short: as §1
# [32] = biological target: GlcNAc(b1-3)Gal(b1-4)GlcNAc(b1-3)Gal(b1-4)GlcNAc(b1-3)Gal(b1-4)GlcNAc(b1-2)Man(a1-3)[GlcNAc(b1-3)Gal(b1-4)GlcNAc(b1-3)Gal(b1-4)GlcNAc(b1-3)Gal(b1-4)GlcNAc(b1-2)Man(a1-6)]Man(b1-4)GlcNAc(b1-4)[Fuc(a1-6)]GlcNAc
# In short: as §1
# [33] = biological target: GlcNAc(b1-6)Gal(b1-4)GlcNAc
# In short: as §1
# [34] = biological target: Kdn(a2-3)Gal(b1-4)GlcNAc
# In short: as §1
# [35] = biological target: Neu5Ac(a2-3)Gal(b1-3)GlcNAc
# In short: as §1
# [36] = biological target: Neu5Ac(a2-3)Gal(b1-3)GlcNAc(b1-3)Gal(b1-4)GlcNAc
# In short: as §1
# [37] = biological target: Neu5Ac(a2-3)Gal(b1-3)[Fuc(a1-4)]GlcNAc
# In short: as §1
# [38] = biological target: Neu5Ac(a2-3)Gal(b1-4)GlcNAc(b1-2)Man
# In short: as §1
# [39] = biological target: Neu5Ac(a2-3)Gal(b1-4)GlcNAc(b1-3)Gal(b1-4)GlcNAc(b1-3)Gal(b1-4)GlcNAc(b1-2)Man(a1-3)[Neu5Ac(a2-3)Gal(b1-4)GlcNAc(b1-3)Gal(b1-4)GlcNAc(b1-3)Gal(b1-4)GlcNAc(b1-2)Man(a1-6)]GalNAc
# In short: as §1
# [40] = biological target: Neu5Ac(a2-3)Gal(b1-4)[Fuc(a1-3)]GlcNAc(b1-6)[Gal(b1-3)]GalNAc
# In short: as §1
# [41] = biological target: Neu5Ac(a2-3)Gal(b1-4)[Fuc(a1-3)]GlcNAc6S
# In short: as §1
# [42] = biological target: Neu5Ac(a2-6)Gal(b1-3)GlcNAc(b1-3)[Gal(b1-4)GlcNAc(b1-6)]Gal(b1-4)Glc
# In short: as §1
# [43] = biological target: Neu5Ac(a2-6)Gal(b1-4)GlcNAc(b1-2)Man(a1-3)[Neu5Ac(a2-6)Gal(b1-4)GlcNAc(b1-2)Man(a1-6)]Man(b1-4)GlcNAc(b1-4)GlcNAc
# In short: as §1
# [44] = biological target: Neu5Ac(a2-8)Neu5Ac(a2-3)[GalNAc(b1-4)]Gal(b1-4)Glc
# In short: as §1
# [45] = biological target: Neu5Ac(a2-8)Neu5Ac(a2-8)Neu5Ac
# In short: as §1
binder,measurement,setting,value
"CC1G-10077 (Coprinopsis cinerea), A8NDT7 (protein) MALNEGVYWIRNSRFTNKVLDLDAANVAKGTSILDFNEHGTFNENHNQLWIVERFQSRDTYLIRSVHSNLVLDLSQGLSANGTPILCWTQHGGTNQQWRIEWVKDDNKTPLYRIVSVATGTAISHNEDDSSAYTVAWSVDDGPKQLWSFDPFVTPLLYRLRVKSTSRVLDLAAASADNGTLALAWEQHTAITKRNQLWWLPYRSGAEEYTIQCLETSTVADLSGGNSGNGTPIYGWQSHGGRNQQWKFEPTSDSGDYYHIKNVEGGSVMDAYMNDSQKRVGGWSNNGGDNQKWLLDPLPSPGPGWVLIQNGGTGKFLCSTPSGDIGTADGPETVYDYSVQWRFIQREYTGVYHVVNRATGAYLRQIGTSMPSIGLAEENDDELKDWWMLETYDNSEIGLASIISRWTGNVLDHYGGVSVQALDNNTENSYRSWAIIPARDWLTSFSLVNGQGGLCLAAQYAREETRLSTTANVNDFHAQWVFRKPSGSSGYTIQNKYNNHYVGGTSARWELVVCCNKYFGIRNTSTQKYLAIEDGQVTFQDQDMTDRKQCWELCSGRATDTSGNDYDLIYMDDDLLEVMIPWVGDKQGDLKHYIEKRATKKPPKDKGGWQLPAAGLIKKPKFNDIRQLLQELIEQWEWDVVNEEREQIQTLVSIDEAEARRLLGRRPHPDIVAAYQRSRSSTLFRIDRQGYFNIAGDRYVNIQGQYGDDSYFHIALPVGVRFGREQIRRFLRDSLDRSTSVTITPTTCKPPSGGPDYNRDPDSDGDNSWIKWTIAVVGTSAIKHSEL",glycan array binding signal (z-score),[1],-0.467
same,glycan array binding signal (z-score),[2],-0.51
same,glycan array binding signal (z-score),[3],-0.424
same,glycan array binding signal (z-score),[4],-0.4
same,glycan array binding signal (z-score),[5],1.19
same,glycan array binding signal (z-score),[6],0.177
same,glycan array binding signal (z-score),[7],-0.3
same,glycan array binding signal (z-score),[8],0.744
same,glycan array binding signal (z-score),[9],0.08
same,glycan array binding signal (z-score),[10],0.142
same,glycan array binding signal (z-score),[11],0.199
same,glycan array binding signal (z-score),[12],-0.024
same,glycan array binding signal (z-score),[13],3.26
same,glycan array binding signal (z-score),[14],1.15
same,glycan array binding signal (z-score),[15],0.424
same,glycan array binding signal (z-score),[16],3.12
same,glycan array binding signal (z-score),[17],2.19
same,glycan array binding signal (z-score),[18],3.5
same,glycan array binding signal (z-score),[19],3.22
same,glycan array binding signal (z-score),[20],3.19
same,glycan array binding signal (z-score),[21],3.72
same,glycan array binding signal (z-score),[22],3.25
same,glycan array binding signal (z-score),[23],1.18
same,glycan array binding signal (z-score),[24],3.85
same,glycan array binding signal (z-score),[25],-0.314
same,glycan array binding signal (z-score),[26],0.062
same,glycan array binding signal (z-score),[27],4.2
same,glycan array binding signal (z-score),[28],4.35
same,glycan array binding signal (z-score),[29],-0.431
same,glycan array binding signal (z-score),[30],-0.482
same,glycan array binding signal (z-score),[31],-0.371
same,glycan array binding signal (z-score),[32],-0.141
same,glycan array binding signal (z-score),[33],3.18
same,glycan array binding signal (z-score),[34],-0.466
same,glycan array binding signal (z-score),[35],-0.452
same,glycan array binding signal (z-score),[36],-0.476
same,glycan array binding signal (z-score),[37],-0.473
same,glycan array binding signal (z-score),[38],-0.331
same,glycan array binding signal (z-score),[39],-0.417
same,glycan array binding signal (z-score),[40],-0.37
same,glycan array binding signal (z-score),[41],-0.468
same,glycan array binding signal (z-score),[42],0.306
same,glycan array binding signal (z-score),[43],-0.326
same,glycan array binding signal (z-score),[44],-0.233
same,glycan array binding signal (z-score),[45],-0.448

# Source: the supplement of paper PMC8728848
